Among all 5,500 compounds or so, about 2,000 (36%) were called active. About 18% were inconclusive and are not listed. Rule as the data show it: active = normalized growth mostly below about 0.91 (no sharp cut-off); inconclusive = no clear call, values can overlap the other calls; inactive = mostly above about 0.92. Some of the results follow.
Test: chemical genetic growth profiling, strain panel (AID 1159580);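 also: tested at 20 µM; growth read once vehicle control cultures reached saturation at 30 °C; 1 = growth at the plate median or of vehicle wells; lower values mean less growth of the strain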
Conditions: S. cerevisiae deletion strains, growth OD

Measured: normalized growth

COc1ccc(C(=O)c2ccccc2)c(O)c1O
active: locus YDL185W, strain tfp1, stronger effect = lower value 0.901 | locus YDL192W, strain arf1, stronger effect = lower value 0.892 | locus YDR137W, strain rgp1, stronger effect = lower value 0.787 | locus YDR502C, strain sam2, stronger effect = lower value 0.9 | locus YER155C, strain BEM2 (second series), stronger effect = lower value 0.81 | locus YGL078C, strain dbp3, stronger effect = lower value 0.909 | locus YGR135W, strain pre9, stronger effect = lower value 0.846 | locus YGR252W, strain gcn5, stronger effect = lower value 0.698 | locus YJL095W, strain BCK1, stronger effect = lower value 0.724 | locus YKR001C, strain vps1, stronger effect = lower value 0.781 | locus YLR262C, strain YPT6 (second series), stronger effect = lower value 0.843 | locus YLR418C, strain cdc73, stronger effect = lower value 0.825 | locus YMR058W, strain fet3, stronger effect = lower value 0.897 | locus YNL271C, strain bni1, stronger effect = lower value 0.908 | locus YNL307C, strain MCK1, stronger effect = lower value 0.906 | locus YNR052C, strain pop2, stronger effect = lower value 0.896 | locus YPR163C, strain tif3, stronger effect = lower value 0.813 | locus YPR167C, strain met16, stronger effect = lower value 0.919
inactive: locus YAL013W, strain DEP1, stronger effect = lower value 0.929 | locus YAL021C, strain ccr4, stronger effect = lower value 0.981 | locus YAL026C, strain drs2, stronger effect = lower value 0.973 | locus YAL030W, strain snc1, stronger effect = lower value 0.974 | locus YBL061C, strain skt5, stronger effect = lower value 0.973 | locus YBR009C, strain hhf1, stronger effect = lower value 0.973 | locus YBR021W, strain FUR4, stronger effect = lower value 0.853 | locus YBR023C, strain chs3, stronger effect = lower value 0.969 | locus YBR171W, strain sec66, stronger effect = lower value 0.945 | locus YBR229C, strain ROT2, stronger effect = lower value 0.999 | locus YBR231C, strain swc5, stronger effect = lower value 0.962 | locus YBR279W, strain paf1, stronger effect = lower value 0.957 | locus YCL011C, strain gbp2, stronger effect = lower value 0.968 | locus YCL016C, strain dcc1, stronger effect = lower value 0.986 | locus YCL029C, strain bik1, stronger effect = lower value 0.956 | locus YCL061C, strain MRC1, stronger effect = lower value 0.968 | locus YCL069W, strain vba3, stronger effect = lower value 0.986 | locus YCR088W, strain abp1, stronger effect = lower value 0.981 | locus YDL005C, strain med2, stronger effect = lower value 0.971 | locus YDL035C, strain GPR1, stronger effect = lower value 0.974 | locus YDL040C, strain nat1, stronger effect = lower value 0.985 | locus YDL074C, strain BRE1, stronger effect = lower value 0.868 | locus YDL101C, strain DUN1, stronger effect = lower value 0.953 | locus YDL134C, strain PPH21, stronger effect = lower value 0.904 | locus YDR001C, strain nth1, stronger effect = lower value 0.975 | locus YDR069C, strain doa4, stronger effect = lower value 0.939 | locus YDR101C, strain arx1, stronger effect = lower value 0.983 | locus YDR159W, strain sac3, stronger effect = lower value 0.975 | locus YDR162C, strain NBP2, stronger effect = lower value 0.947 | locus YDR195W, strain ref2 1.02 | locus YDR297W, strain sur2, stronger effect = lower value 0.966 | locus YDR318W, strain mcm21, stronger effect = lower value 0.933 | locus YDR334W, strain swr1, stronger effect = lower value 0.951 | locus YDR335W, strain msn5, stronger effect = lower value 0.97 | locus YDR388W, stronger effect = lower value 0.962 | locus YDR392W, strain spt3, stronger effect = lower value 0.851 | locus YEL003W, strain gim4, stronger effect = lower value 0.96 | locus YEL037C, strain rad23, stronger effect = lower value 0.964 | locus YEL061C, strain CIN8 (second series), stronger effect = lower value 0.974 | locus YEL061C, strain CIN8, stronger effect = lower value 0.967 | locus YER015W, strain faa2, stronger effect = lower value 0.965 | locus YER016W, strain bim1, stronger effect = lower value 0.972 | locus YER110C, stronger effect = lower value 0.936 | locus YER111C, strain swi4, stronger effect = lower value 0.97 | locus YER155C, strain BEM2, stronger effect = lower value 1.02 | locus YER167W, strain BCK2, stronger effect = lower value 0.997 | locus YFR010W, strain ubp6, stronger effect = lower value 0.937 | locus YGL086W, strain mad1, stronger effect = lower value 0.937 | locus YGL167C, strain pmr1, stronger effect = lower value 0.955 | locus YGL173C, strain kem1, stronger effect = lower value 0.948 | locus YGL227W, strain vid30, stronger effect = lower value 0.99 | locus YGL240W, strain doc1, stronger effect = lower value 0.92 | locus YGL248W, strain PDE1, stronger effect = lower value 0.92 | locus YGL253W, strain hxk2, stronger effect = lower value 0.979 | locus YGR078C, strain PAC10, stronger effect = lower value 0.891 | locus YHR013C, strain ard1, stronger effect = lower value 0.941 | locus YHR027C, strain rpn1, stronger effect = lower value 0.959 | locus YHR030C, strain SLT2, stronger effect = lower value 0.979 | locus YHR079C, strain IRE1 (second series), stronger effect = lower value 0.932 | locus YHR094C, strain hxt1, stronger effect = lower value 0.955 | locus YHR129C, strain ARP1, stronger effect = lower value 0.927 | locus YHR142W, strain chs7, stronger effect = lower value 0.939 | locus YHR200W, strain rpn10, stronger effect = lower value 0.937 | locus YIL066C, strain RNR3, stronger effect = lower value 0.976 | locus YIL073C, strain SPO22, stronger effect = lower value 0.897 | locus YIL125W, strain kgd1, stronger effect = lower value 0.969 | locus YIR030C, strain dcg1, stronger effect = lower value 0.958 | locus YJL092W, strain hpr5, stronger effect = lower value 0.967 | locus YJL095W, strain BCK1 (second series), stronger effect = lower value 0.971 | locus YJL115W, strain asf1, stronger effect = lower value 0.945 | locus YJL129C, strain trk1, stronger effect = lower value 0.966 | locus YJL134W, strain LCB3, stronger effect = lower value 0.991 | locus YJL154C, strain vps35, stronger effect = lower value 0.972 | locus YJL164C, strain tpk1, stronger effect = lower value 0.96 | locus YJL166W, strain qcr8, stronger effect = lower value 0.973 | locus YJL168C, strain set2, stronger effect = lower value 0.96 | locus YJL187C, strain SWE1 (second series), stronger effect = lower value 0.885 | locus YJL187C, strain SWE1, stronger effect = lower value 0.971 | locus YJR043C, strain POL32, stronger effect = lower value 0.942 | locus YKL009W, strain mrt4, stronger effect = lower value 0.933 | locus YKL068W, stronger effect = lower value 0.957 | locus YKL085W, strain MDH1 (second series), stronger effect = lower value 0.963 | locus YKL085W, strain MDH1, stronger effect = lower value 0.963 | locus YKL160W, strain elf1, stronger effect = lower value 0.971 | locus YKR026C, strain gcn3, stronger effect = lower value 0.964 | locus YKR091W, strain srl3, stronger effect = lower value 0.978 | locus YLL001W, strain dnm1, stronger effect = lower value 0.974 | locus YLL026W, stronger effect = lower value 0.988 | locus YLL041C, strain sdh2, stronger effect = lower value 0.957 | locus YLR027C, strain aat2, stronger effect = lower value 0.975 | locus YLR039C, strain RIC1, stronger effect = lower value 0.788 | locus YLR058C, strain SHM2, stronger effect = lower value 0.933 | locus YLR102C, strain apc9, stronger effect = lower value 0.974 | locus YLR221C, strain rsa3, stronger effect = lower value 0.98 | locus YLR258W, strain gsy2, stronger effect = lower value 0.97 | locus YLR262C, strain YPT6, stronger effect = lower value 0.824 | locus YLR268W, strain sec22, stronger effect = lower value 0.907 | locus YLR320W, strain mms22, stronger effect = lower value 0.936 | locus YLR330W, strain CHS5, stronger effect = lower value 0.947 | locus YLR342W, strain FKS1 (second series), stronger effect = lower value 0.851 | locus YLR342W, strain FKS1, stronger effect = lower value 0.977 | locus YLR357W, strain rsc2, stronger effect = lower value 0.885 | locus YLR370C, strain arc18, stronger effect = lower value 0.975 | locus YLR371W, strain rom2, stronger effect = lower value 0.948 | locus YLR384C, strain iki3, stronger effect = lower value 0.968 | locus YML016C, strain PPZ1, stronger effect = lower value 0.979 | locus YML032C, strain rad52, stronger effect = lower value 0.926 | locus YML120C, strain ndi1, stronger effect = lower value 0.967 | locus YML124C, strain tub3, stronger effect = lower value 0.957 | locus YMR078C, strain ctf18, stronger effect = lower value 0.931 | locus YMR125W, strain sto1, stronger effect = lower value 0.97 | locus YMR129W, stronger effect = lower value 0.973 | locus YMR205C, strain PFK2, stronger effect = lower value 0.991 | locus YMR223W, strain ubp8, stronger effect = lower value 0.909 | locus YMR231W, strain pep5, stronger effect = lower value 0.973 | locus YMR307W, strain GAS1, stronger effect = lower value 0.983 | locus YNL067W, strain RPL9B, stronger effect = lower value 0.918 | locus YNL071W, strain lat1, stronger effect = lower value 0.971 | locus YNL153C, strain GIM3, stronger effect = lower value 0.906 | locus YNL209W, strain ssb2, stronger effect = lower value 0.965 | locus YNL233W, strain BNI4, stronger effect = lower value 0.895 | locus YNL248C, strain rpa49, stronger effect = lower value 0.984 | locus YNL250W, strain rad50, stronger effect = lower value 0.9 | locus YNL298W, strain CLA4, stronger effect = lower value 0.965 | locus YNL322C, strain KRE1 (second series), stronger effect = lower value 0.978 | locus YNR049C, strain mso1, stronger effect = lower value 0.983 | locus YOL006C, strain TOP1, stronger effect = lower value 0.69 | locus YOL012C, strain htz1 0.47 | locus YOL147C, strain pex11, stronger effect = lower value 0.963 | locus YOR001W, strain rrp6, stronger effect = lower value 0.955 | locus YOR061W, strain CKA2, stronger effect = lower value 0.989 | locus YOR069W, strain VPS5, stronger effect = lower value 0.948 | locus YOR070C, strain gyp1, stronger effect = lower value 0.975 | locus YOR080W, strain dia2, stronger effect = lower value 0.989 | locus YOR083W, strain WHI5, stronger effect = lower value 0.953 | locus YOR106W, strain vam3, stronger effect = lower value 0.932 | locus YOR136W, strain idh2, stronger effect = lower value 0.952 | locus YOR144C, strain elg1, stronger effect = lower value 0.971 | locus YOR184W, strain ser1, stronger effect = lower value 0.996 | locus YOR265W, strain rbl2, stronger effect = lower value 0.973 | locus YOR270C, strain vph1, stronger effect = lower value 0.854 | locus YOR290C, strain snf2, stronger effect = lower value 0.929 | locus YOR316C, strain cot1, stronger effect = lower value 0.948 | locus YPL051W, strain arl3, stronger effect = lower value 0.936 | locus YPL078C, strain atp4, stronger effect = lower value 0.975 | locus YPL106C, strain sse1, stronger effect = lower value 0.901 | locus YPL240C, strain hsp82, stronger effect = lower value 0.954 | locus YPL241C, strain CIN2, stronger effect = lower value 0.977 | locus YPR119W, strain clb2, stronger effect = lower value 0.947 | locus YPR141C, strain kar3, stronger effect = lower value 0.923 | strain wtn01, stronger effect = lower value 0.971

— PubChem BioAssay AID1159580 (chemical genetic matrix, 2015)
